The results in this text go back to PubChem BioAssay (NCI).

SMILES strings stand for the structures. About 79,000 compounds went through this panel and 15% of them were active in at least one assay; those are over-represented in the sample as a whole. Unmarked numbers belong to inactive results. The source made the active and inactive calls. Rule as the data show it: active = growth inhibition above about 70%; inactive = the rest.

A short description of assay [1]: NCI Yeast Anticancer Drug Screen. Data for the rad50 strain (AID 155).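 Also: 0% = growth of vehicle-only cultures of the same strain.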 As to conditions: S. cerevisiae rad50 strain growth inhibition; at 50.0 µM; stronger effect = higher value. The gist of the method: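 A DNA repair-deficient yeast mutant serves as the test organism; compound-induced growth inhibition is calculated against vehicle-treated cells.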
Assay [2] can be described thus: NCI Yeast Anticancer Drug Screen. Data for the mec2-1 strain (AID 157). As to conditions: S. cerevisiae mec2-1 strain, at 50.0 µM, stronger effect = higher value. In a few lines: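 Growth inhibition is read against vehicle-treated controls after compound exposure of the mec2-1 yeast strain, which is defective in DNA damage repair or cell cycle control.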
A short description of assay [3]: NCI Yeast Anticancer Drug Screen. Data for the sgs1 mgt1 strain (AID 161).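 Also: 0% = growth of cultures given vehicle only.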 As to conditions: S. cerevisiae sgs1 mgt1 strain, at 50.0 µM, stronger effect = higher value. In a few lines: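 Percent growth inhibition was derived by comparing compound-exposed mutant yeast with vehicle-exposed cultures. The strain carries alterations in DNA damage repair.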
The nature of assay [4]: NCI Yeast Anticancer Drug Screen. Data for the cln2 rad14 strain (AID 165).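 Also: 0% = growth equal to vehicle treated cultures.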 As to conditions: S. cerevisiae cln2 rad14 strain, at 50.0 µM, stronger effect = higher value. The gist of the method:
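Growth inhibition, relative to vehicle-treated controls, is the read-out. The test organism is a yeast strain with defined genetic alterations, cln2 rad14.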

Assay [5] in a line: NCI Yeast Anticancer Drug Screen. Data for the bub3 strain (AID 167). As to conditions: S. cerevisiae bub3 mutant strain, at 50.0 µM, stronger effect = higher value. In a few lines: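 Inhibition values come from growth of compound-treated mutant yeast normalised to vehicle-treated controls.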
The nature of assay [6]: NCI Yeast Anticancer Drug Screen. Data for the mlh1 rad18 strain (AID 175). As to conditions: S. cerevisiae mlh1 rad18 strain growth inhibition; at 50.0 µM; stronger effect = higher value. The gist of the method:
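Cells of a genetically altered yeast strain, deficient in DNA damage repair, were treated with compound. Their growth was then compared with that of vehicle-treated cultures to give inhibition.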

For `C[CH2][Sn]([CH2]C)([O][P+](=O)C[Si](C)(C)c1ccccc1)[O][P+](=O)C[Si](C)(C)c1ccccc1` (stereo unspecified), the growth inhibition in assay [1] is 3.8%; in assay [2], 29.6%; in assay [3], 12.7%; in assay [4] it was -3.55%; in assay [5], -3.35%; in assay [6], 17.9%.
`COC(=O)c1cc(C)n(C)c(=O)c1CNS(=O)(=O)c1ccc(C)cc1`: the growth inhibition in assay [1] was -1.25%; in assay [2], 6.45%; in assay [3] it was 0.85%; in assay [4] it was -6%; in assay [5] it was -2.8%; in assay [6], -12.3%.
Turning to `O=c1cn[nH]c(=O)[nH]1`, the growth inhibition is 35.4% in assay [1]; 0.7% in assay [2]; 32.5% in assay [3]; 10.8% in assay [4]; 4.9% in assay [5]; 11.5% in assay [6].
As to `Cc1ccc(-c2c3c(n(C4OC(CO)C(O)C(O)C4O)c(=S)c2C#N)CC(C)(C)CC3=O)cc1` (stereo unspecified), the growth inhibition in assay [1] is 23.5%; in assay [2] it was 13.7%; in assay [3], -4.45%; in assay [4] it was -8.95%; in assay [5], 9.15%; in assay [6], 11.8%.
Turning to `CC1OC(OC2CCC3(C)C(CCC4C3CC(O)C3(C)C(C5=CC(=O)OC5)CCC43O)C2)CC(O)C1OC1CC(O)C(OC2CC(O)C(OC3OC(CO)C(O)C(O)C3O)C(C)O2)C(C)O1` (stereo unspecified), the growth inhibition in assay [1] is 16.4%; in assay [2], -7.7%; in assay [3] it was -0.4%; in assay [4] it was 4.35%; in assay [5] it was 10.6%; in assay [6] it was 20.1%.
In the case of `CCOP(=O)(OCC)c1nc(Cl)nc(Cl)c1SC(F)(F)F`, the growth inhibition is 33.3% in assay [1]; 11.3% in assay [2]; 14.5% in assay [3]; 13.2% in assay [4]; -4.4% in assay [5]; 25.2% in assay [6].
For the molecule `NC(Cc1cnc[nH]1)C(=O)NCC(=O)O` (stereo unspecified), the growth inhibition in assay [1] is -11.4%; in assay [2], -6.2%; in assay [3], -11.8%; in assay [4], -10.2%; in assay [5] it was 4.3%; in assay [6], -8.95%.
Consider `CC(CCC(=O)O)[C@H]1CCC2[C@@H]3CC[C@@H]4CC(O)CC[C@]4(C)C3CC[C@@]21C` (stereo partly specified), for which the growth inhibition was -31.1% in assay [1]; -18.1% in assay [2]; -13.8% in assay [3]; -0.1% in assay [4]; -16.1% in assay [5]; -26.7% in assay [6].
Regarding `O=C1C2CCCC3CCCC(C(=O)N1NC1CCCCC1)C32` (stereo unspecified), the growth inhibition is 39.4% in assay [1]; 28.6% in assay [2]; 27.9% in assay [3]; 29.7% in assay [4]; 53.4% in assay [5]; 49% in assay [6].
In the case of `CCOc1ccc(-c2nc(-c3oc4ccccc4c(=O)c3OC(C)=O)cs2)cc1`, the growth inhibition was -5.25% in assay [1]; 1% in assay [2]; 1.85% in assay [3]; -2.85% in assay [4]; -5.9% in assay [5]; 9.4% in assay [6].
`O=C(O)COc1ccc(/C=C2\SC(=S)NC2=O)cc1`: the growth inhibition was -3.9% in assay [1]; -8.3% in assay [2]; 1.6% in assay [3]; -36.5% in assay [4]; 18.9% in assay [5]; -12.2% in assay [6].
For `O=C1/C(=C/c2ccccc2)CCCC/C1=C\c1ccccc1`, the growth inhibition is 27.9% in assay [1]; 31% in assay [2]; 40.5% in assay [3]; -1.9% in assay [4]; 9.75% in assay [5]; 15.9% in assay [6].
As to `O=C(O)CC(Sc1ccccc1)c1ccccc1` (stereo unspecified), the growth inhibition in assay [1] is 12.9%; in assay [2] it was -9.2%; in assay [3], -2.8%; in assay [4], 32%; in assay [5], 45.7%; in assay [6], 7.7%.
For `CCOC(=S)SCc1cc(C(C)(C)C)c(O)c(C(C)(C)C)c1`, the growth inhibition in assay [1] is 2.7%; in assay [2] it was 14.4%; in assay [3], 20.2%; in assay [4] it was -20.2%; in assay [5], 1.15%; in assay [6], 1.8%.
Consider `CC(=O)ON(C(=O)c1ccccc1)c1ccccc1`, for which the growth inhibition was -1.7% in assay [1]; 0.95% in assay [2]; 4.3% in assay [3]; -5.15% in assay [4]; 7.05% in assay [5]; 12.1% in assay [6].
Consider `O=C1C(c2ccccc2)=C2c3ccccc3-c3ccccc3C2(O)C1c1ccccc1` (stereo unspecified), for which the growth inhibition in assay [1] is 91.8% (active); in assay [2], 94.8% (active); in assay [3], 94.4% (active); in assay [4] it was 91.5% (active); in assay [5], 90.9% (active); in assay [6] it was 94.2% (active).
For the molecule `O=S(=O)(Nc1c(Cl)c(Cl)c(NS(=O)(=O)c2ccccc2)c(Cl)c1Cl)c1ccccc1`, the growth inhibition in assay [1] was 46.2%; in assay [2] it was 0.6%; in assay [3], 13.4%; in assay [4], -5.6%; in assay [5], 4.55%; in assay [6] it was 15.5%.
For the molecule `CC(=O)OCC(=O)[C@@]1(O)CC[C@H]2[C@@H]3C[C@H](Cl)C4=CC(=O)C=C[C@]4(C)[C@H]3C(=O)C[C@@]21C`, the growth inhibition in assay [1] was 15.4%; in assay [2] it was 3%; in assay [3], 47.5%; in assay [4], 49.5%; in assay [5] it was -7.75%; in assay [6], 39.5%.
In the case of `Cc1cc([N+](=O)[O-])ccc1Sc1c2ccccc2nc2ccccc12`, the growth inhibition is -63.5% in assay [1]; -16.2% in assay [2]; -13.8% in assay [3]; 11.3% in assay [4]; -17.5% in assay [5]; -18.9% in assay [6].
With `O=C(O)C(O)(O)C(=O)O`, the growth inhibition was -2.9% in assay [1]; -11.2% in assay [2]; -12.6% in assay [3]; 22.6% in assay [4]; 5.8% in assay [5]; -4.05% in assay [6].
Take `N#CC(C(=O)O)C(c1cccc2ccccc12)c1cccc2ccc3ccccc3c12` (stereo unspecified): the growth inhibition was 51% in assay [1]; -2.3% in assay [2]; 27.1% in assay [3]; -4.35% in assay [4]; 7.05% in assay [5]; 13.8% in assay [6].
